Composite z-score data for 36 compounds are collected here from PubChem BioAssay.

Structures are written as SMILES.

Fibroblast growth factor 2 (Homo sapiens), sequence (P09038 whole entry, looked up): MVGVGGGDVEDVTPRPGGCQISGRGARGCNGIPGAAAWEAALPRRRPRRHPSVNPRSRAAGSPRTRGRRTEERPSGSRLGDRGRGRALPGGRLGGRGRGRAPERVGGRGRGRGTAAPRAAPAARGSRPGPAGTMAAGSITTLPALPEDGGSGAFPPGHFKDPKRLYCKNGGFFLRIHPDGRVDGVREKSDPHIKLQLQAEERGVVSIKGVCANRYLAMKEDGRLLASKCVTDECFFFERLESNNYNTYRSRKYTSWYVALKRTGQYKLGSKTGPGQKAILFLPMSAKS

This test addresses Fibroblast growth factor 2 (Homo sapiens) (UniProt P09038). In words: FGF2 binders on small-molecule microarrays, primary screen, biochemical, small-molecule microarray, 635/667 nm fluorescence (AID 1133). The settings on record: small-molecule microarray binding, FGF2, fluorescence 635/667; higher = more signal.
The compound `CC(C)[C@@H](OCc1ccccc1)[C@H](C)C=NOC[C@@H](O)COCc1ccco1` gave a composite z-score of -1.37.

`CC(C)(C)N1C(=O)[C@H]2[C@H]3[C@H](O)C=CC(=O)[C@@H]3CC[C@H]2C1=O` displayed a composite z-score of 0.255.

For `CCOC(=O)[C@H](CC(C)C)NC(=O)CCC1CC(OC(=O)NCc2cccc3ccccc23)CC2(CCCC(COC(=O)NCCOC)O2)O1` (stereo partly specified), the composite z-score came to 0.648.

In turn, `Cc1ccc(S(=O)(=O)n2c3ccccc3c3nnc(C(=O)c4ccccc4)nc32)cc1` yielded a composite z-score of 0.978.

`CCN1C(=O)[C@H]2[C@H]3[C@H](O)[C@H](O)CC(=NOC[C@H]4O[C@H](c5ccccc5)C=C[C@@H]4Oc4ccc(OC)cc4)[C@@H]3CC[C@H]2C1=O` came in with a composite z-score of 1.01.

With `Cc1cc2c(c(=O)o1)[C@@H](O)[C@H]1O[C@H]1C2=O`, the composite z-score was determined as 0.374.

Compound `C#CCCCON=C1C[C@@H](O)[C@@H](O)[C@@H]2[C@@H]3C(=O)N(c4cccc(Oc5ccccc5)c4)C(=O)[C@@H]3CC[C@H]12` came in with a composite z-score of -0.455.

Consider `CC(CCN1CCc2nc(-c3ccccc3)c(-c3ccccc3)cc2C1)=NOC[C@@H](O)[C@H]1O[C@@H]2OC(C)(C)O[C@@H]2[C@H]1O`, for which the composite z-score worked out at 0.409.

The compound `CC(CCN1CCc2nc(-c3ccccc3)c(-c3ccccc3)cc2C1)=NOC[C@@H](O)COCc1ccco1` had a composite z-score of 0.496.

For the compound `CSCC[C@@H]1NC(=O)CC=C[C@@H](C)COC(=O)[C@@H](C)COC1=O`, the composite z-score was found to be 0.0867.

`CC(=O)Nc1ccc([C@@H]2N[C@H](C(=O)O)CC[C@H]2C)cc1`: the composite z-score is 0.284.

In the case of `C#CCCCON=C1[C@H]2CCn3c(=O)n(-c4ccccc4)c(=O)n3[C@H]2[C@H](O)[C@@H]2O[C@H]12`, the composite z-score worked out at 0.27.

Compound `COC(=O)[C@@H]1CC[C@H](C)[C@@H](c2ccc(C)cc2)N1C(=O)c1ccc(C=NOC[C@@H](C)[C@H](OCc2ccccc2)C(C)C)cc1` returned a composite z-score of 0.698.

`CCOC(=O)[C@H](Cc1ccccc1)NC(=O)CCC1CC(OC(=O)NCc2cccc3ccccc23)CC2(CCCC(COC(=O)NCCC(C)C)O2)O1` (stereo partly specified) returned a composite z-score of -0.278.

In turn, `C=CC[C@@H]1C=C[C@H](ON=C2[C@H]3CCn4c(=O)n(-c5ccccc5)c(=O)n4[C@H]3[C@H](O)[C@@H]3O[C@H]23)[C@@H](CO)O1` yielded a composite z-score of 0.095.

The compound `CCOC(=O)[C@H](CC(C)C)NC(=O)CCC1CC(OC(=O)NCc2cccc3ccccc23)CC2(CCCC(COC(=O)NCCOc3ccccc3)O2)O1` (stereo partly specified) came in with a composite z-score of 0.373.

Turning to `C[C@@H](c1ccccc1)N1C(=O)[C@H]2[C@H]3[C@H](O)[C@H](O)CC(=NOCc4ccccc4)[C@H]3CC[C@H]2C1=O`, the composite z-score worked out at 0.181.

The compound `CCCNC(=O)OC[C@H]1O[C@H](CCON=C(C)CCN2CCc3nc(CC)c(CC)cc3C2)C=C[C@@H]1Oc1ccc(OC)cc1` had a composite z-score of -0.167.

`CCCNC(=O)OC[C@H]1O[C@H](CCON=C(C)C)C=C[C@@H]1Oc1ccc(OC)cc1`: the composite z-score was -0.245.

In turn, `CC(=O)O[C@H]1C2=CO[C@H](C)[C@H]3[C@H]4C5=C([C@H](O)[C@H]6O[C@H]6C5=O)[C@H](OC4C)[C@@]23C(=O)[C@@H]2O[C@@H]21` (stereo partly specified) had a composite z-score of 1.35.

As to `C=CC[C@@H]1C=C[C@H](ON=C[C@@H](C)[C@H](OCc2ccccc2)C(C)C)[C@@H](CO)O1`, the composite z-score was -0.178.

Turning to `COC(=O)CC=C[C@@H](C)[C@@H](C=NOC(C)CN1CCCc2nc(C)c(C)cc21)OC` (stereo partly specified), the composite z-score was 0.604.

Compound `CC(CCN1CCCCc2nc(C)c(C)cc21)=NOC[C@@H](C)[C@H](OCc1ccccc1)C(C)C` registered a composite z-score of -0.84.

In turn, `CON=C(C)CCC(=O)OC[C@H]1O[C@H](c2ccccc2)C=C[C@@H]1Oc1ccc(OC)cc1` gave a composite z-score of 0.48.

With `CON=CC[C@@H]1C=C[C@H](OC(C)=O)[C@@H](COC(C)=O)O1`, the composite z-score turned out to be 0.495.

Turning to `Cn1c(=O)n2n(c1=O)[C@H]1[C@H](O)[C@@H]3O[C@@H]3C(=O)[C@H]1CC2`, the composite z-score is 0.348.

For the compound `COc1ccc(COC(=O)NN=C2C[C@@H](O)[C@@H](O)[C@@H]3[C@@H]4C(=O)N(Cc5ccccc5)C(=O)[C@@H]4CC[C@H]23)cc1`, the composite z-score is -0.977.

In turn, `C#CCCCON=C1C[C@@H](O)[C@@H](O)[C@@H]2[C@@H]3C(=O)N(C(C)(C)C)C(=O)[C@@H]3CC[C@@H]12` registered a composite z-score of -0.92.

`C[C@@H](c1ccccc1)N1C(=O)[C@H]2[C@H]3[C@H](O)[C@H](O)CC(=NO[C@@H]4O[C@H](CO)[C@@H](O)[C@H](O)[C@H]4O)[C@H]3CC[C@H]2C1=O` returned a composite z-score of 0.444.

In turn, `CCOC(=O)CCN1C(=O)[C@H]2[C@H]3[C@H](O)[C@H](O)CC(=NOCc4ccccc4)[C@H]3CC[C@H]2C1=O` registered a composite z-score of -0.772.

The compound `CO[C@H]1COC(=O)[C@@H](C)COC(=O)[C@H](COCc2ccccc2)NC(=O)CC=C[C@H]1C` yielded a composite z-score of 1.21.

As for `COc1cccc([C@H]2Oc3ccc(OC)cc3C(=NO[C@@H]3O[C@H](COC(C)=O)[C@@H](OC(C)=O)[C@H](OC(C)=O)[C@H]3OC(C)=O)[C@@H]2O)c1`, the composite z-score worked out at 0.192.

`CCOC(=O)[C@H](CC(C)C)NC(=O)CCC1CC(OC(=O)NCc2ccc3c(c2)OCO3)CC2(CCCC(COC(=O)NCc3cccc(C(F)(F)F)c3)O2)O1` (stereo partly specified) showed a composite z-score of 0.363.

As for `CCN1C(=O)[C@H]2[C@H]3[C@H](O)[C@H](O)CC(=NOCC(C)C)[C@@H]3CC[C@H]2C1=O`, the composite z-score came out at 0.0017.

Turning to `COC(=O)[C@H](C)NC(=O)CCC1CC(OC(=O)NCCc2ccc(F)cc2)CC2(CCCC(COC(=O)NCCC(C)C)O2)O1` (stereo partly specified), the composite z-score stood at 0.761.

As to `C=CC[C@@H]1C=C[C@H](ON=C(C)CCN2CCc3nc(-c4ccccc4)c(-c4ccccc4)cc3C2)[C@@H](CO)O1`, the composite z-score turned out to be 0.362.
